For 7 compounds, AC50 and outcome results are on record in PubChem BioAssay (EPA / NIEHS).

Each structure is given as a SMILES string. Active and inactive are the calls of the source. Rule for the calls: active = hit-call score of the fitted dose curve at least 0.9, where 1 is the maximum; inactive = score below 0.9.

As usually defined, the AC50 is the concentration giving half of the maximal activity seen.

Read-out in test [1]: Interferon-gamma inducible Protein 10 (IP10), CXCL10 (gene 3627)
Put plainly: BSK_hDFCGF_IP10: BioMAP Diversity Plus: hDFCGF Assay for Interferon-gamma inducible Protein 10 (IP10) Biomarker Activity (AID 2283053). The conditions noted are these: primary human foreskin fibroblasts; actives raise or lower the signal. The gist of the method:
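Primary foreskin fibroblasts, human; 24 h compound exposure; IP-10 by ELISA; bidirectional fit vs DMSO.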

Read-out in test [2]: Urokinase-type plasminogen activator receptor (uPAR), PLAUR (gene 5329)
Put plainly: BSK_CASM3C_uPAR: BioMAP Diversity Plus: CASM3C Assay for Urokinase-type plasminogen activator receptor (uPAR) Biomarker Activity (AID 2283054).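 Note: cell-surface uPAR protein level quantified by ELISA.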 The conditions noted are these: primary human coronary artery smooth muscle cells; actives raise or lower the signal.

Read-out in test [3]: Vascular cell adhesion molecule 1 (VCAM1), VCAM1 (gene 7412)
Put plainly: BSK_CASM3C_VCAM1: BioMAP Diversity Plus: CASM3C Assay for Vascular cell adhesion molecule 1 (VCAM1) Biomarker Activity (AID 2283055).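 Note: VCAM-1 protein level quantified by ELISA on the cells.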 The conditions noted are these: primary human coronary artery smooth muscle cells; actives raise or lower the signal.

Read-out in test [4]: Collagen III, COL3A1 (gene 1281)
Put plainly: BSK_hDFCGF_CollagenIII: BioMAP Diversity Plus: hDFCGF Assay for Collagen III Biomarker Activity (AID 2283056). The conditions noted are these: primary human foreskin fibroblasts; actives raise or lower the signal. The essentials:
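hDFCGF primary human dermal fibroblasts; 24 h chemical exposure; collagen III by ELISA; bidirectional curve fit vs DMSO baseline (gain or loss of signal).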

Read-out in test [5]: Epidermal growth factor receptor (EGFR), EGFR (gene 1956)
Put plainly: BSK_hDFCGF_EGFR: BioMAP Diversity Plus: hDFCGF Assay for Epidermal growth factor receptor (EGFR) Biomarker Activity (AID 2283057). The conditions noted are these: primary human foreskin fibroblasts; actives raise or lower the signal. The gist of the method: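 hDFCGF system, primary human foreskin fibroblasts; compound 24 h; EGFR measured by ELISA; DMSO = negative control/baseline; bidirectional fitting.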

Read-out in test [6]: Interleukin-8 (IL8), CXCL8 (gene 3576)
Put plainly: BSK_hDFCGF_IL8: BioMAP Diversity Plus: hDFCGF Assay for Interleukin-8 (IL8) Biomarker Activity (AID 2283058). The conditions noted are these: primary human foreskin fibroblasts; actives raise or lower the signal. The gist of the method: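 ELISA read-out of IL-8 from primary human foreskin fibroblast cultures taken 24 h after dosing; values are bidirectional fits relative to DMSO vehicle.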

Test [7] is described as follows: BSK_hDFCGF_Proliferation: Cell Proliferation Assessment in the BioMAP Diversity Plus: hDFCGF Assay (AID 2283059).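 Note: curves fitted for both rise and fall of signal versus DMSO baseline.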 The conditions noted are these: primary human foreskin fibroblasts. The gist of the method:
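Steps: dose primary human dermal fibroblasts (foreskin); […] fix in 10% TCA; stain with 0.1% SRB; read 560 nm; fit gain or loss of signal against DMSO.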

Read-out in test [8]: Macrophage colony-stimulating factor (MCSF), CSF1 (gene 1435)
Put plainly: BSK_hDFCGF_MCSF: BioMAP Diversity Plus: hDFCGF Assay for Macrophage colony-stimulating factor (MCSF) Biomarker Activity (AID 2283060). The conditions noted are these: primary human foreskin fibroblasts; actives raise or lower the signal. The essentials: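 ELISA read-out of M-CSF in human dermal foreskin fibroblast cultures, 24 h after chemical dosing; gain or loss of signal fitted bidirectionally relative to DMSO baseline.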

Read-out in test [9]: TIMP metallopeptidase inhibitor 1 (TIMP1), TIMP1 (gene 7076)
The test can be described thus: BSK_hDFCGF_TIMP1: BioMAP Diversity Plus: hDFCGF Assay for TIMP metallopeptidase inhibitor 1 (TIMP1) Biomarker Activity (AID 2283062). The conditions noted are these: primary human foreskin fibroblasts; actives raise or lower the signal. The gist of the method: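 ELISA readout of TIMP-1 from human dermal foreskin fibroblast cultures 24 h post-dosing. Curves were fitted in both directions against DMSO baseline, with SRB total-protein staining in parallel cultures as a cytotoxicity check.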

Read-out in test [10]: Monokine induced gamma interferon (MIG), CXCL9 (gene 4283)
The test can be described thus: BSK_hDFCGF_MIG: BioMAP Diversity Plus: hDFCGF Assay for Monokine induced gamma interferon (MIG) Biomarker Activity (AID 2283063). The conditions noted are these: primary human foreskin fibroblasts; actives raise or lower the signal. The gist of the method:
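Fibroblasts (human foreskin, primary) dosed, 24 h, MIG by ELISA; fit bidirectional vs DMSO.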

Read-out in test [11]: Matrix Metallopeptidase 1 (MMP1), MMP1 (gene 4312)
The test can be described thus: BSK_hDFCGF_MMP1: BioMAP Diversity Plus: hDFCGF Assay for Matrix Metallopeptidase 1 (MMP1) Biomarker Activity (AID 2283064). The conditions noted are these: primary human foreskin fibroblasts; actives raise or lower the signal. The gist of the method: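 Primary human foreskin fibroblasts in the hDFCGF system were dosed with test chemical, and MMP1 was measured by ELISA 24 h later. Values come from bidirectional curve fitting against the DMSO baseline.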

Read-out in test [12]: Plasminogen activator inhibitor-1 (PAI1), SERPINE1 (gene 5054)
Put plainly: BSK_hDFCGF_PAI1: BioMAP Diversity Plus: hDFCGF Assay for Plasminogen activator inhibitor-1 (PAI1) Biomarker Activity (AID 2283066). The conditions noted are these: primary human foreskin fibroblasts; actives raise or lower the signal. The essentials: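 Primary dermal fibroblasts (human foreskin), hDFCGF system; compound 24 h; PAI-1 by ELISA; bidirectional fit vs DMSO control.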

Read-out in test [13]: Intercellular Adhesion Molecule 1 (ICAM1), ICAM1 (gene 3383)
The test can be described thus: BSK_KF3CT_ICAM1: BioMAP Diversity Plus: KF3CT Assay for Intercellular Adhesion Molecule 1 (ICAM1) Biomarker Activity (AID 2283067). The conditions noted are these: primary human keratinocytes with fibroblasts; actives raise or lower the signal. The essentials:
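ELISA readout of ICAM-1; KF3CT human skin co-culture (keratinocytes + foreskin fibroblasts), 24 h post-dose; gain/loss fit vs DMSO baseline.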

Read-out in test [14]: Interferon-gamma inducible Protein 10 (IP10), CXCL10 (gene 3627)
Put plainly: BSK_KF3CT_IP10: BioMAP Diversity Plus: KF3CT Assay for Interferon-gamma inducible Protein 10 (IP10) Biomarker Activity (AID 2283068). The conditions noted are these: primary human keratinocytes with fibroblasts; actives raise or lower the signal. The gist of the method:
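KF3CT co-culture (keratinocytes + foreskin fibroblasts), 24 h compound, IP-10 by ELISA; bidirectional fit vs DMSO baseline.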

Test [15] can be described thus: BSK_KF3CT_SRB: Viability Assessment in the BioMAP Diversity Plus: KF3CT Assay (AID 2283069).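 Note: total protein by sulforhodamine B staining as a cytotoxicity measure; read 24 h after compound addition.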 The conditions noted are these: primary human keratinocytes with fibroblasts. The essentials:
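Human primary keratinocyte plus foreskin fibroblast co-culture exposed to chemicals for 24 h. Total protein measured by 0.1% sulforhodamine B staining after 10% TCA fixation, read at 560 nm; bidirectional fitting versus DMSO baseline.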

Read-out in test [16]: Interleukin-1 alpha (IL1a), IL1A (gene 3552)
The test can be described thus: BSK_KF3CT_IL1a: BioMAP Diversity Plus: KF3CT Assay for Interleukin-1 alpha (IL1a) Biomarker Activity (AID 2283070). The conditions noted are these: primary human keratinocytes with fibroblasts; actives raise or lower the signal. The essentials:
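Human keratinocyte plus foreskin fibroblast primary co-culture, sampled 24 h after chemical dosing. IL-1a measured by ELISA; responses fitted bidirectionally against DMSO baseline (negative control), so gain or loss of signal both count.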

Read-out in test [17]: TIMP metallopeptidase inhibitor 2 (TIMP2), TIMP2 (gene 7077)
The test can be described thus: BSK_KF3CT_TIMP2: BioMAP Diversity Plus: KF3CT Assay for TIMP metallopeptidase inhibitor 2 (TIMP2) Biomarker Activity (AID 2283071). The conditions noted are these: primary human keratinocytes with fibroblasts; actives raise or lower the signal. The gist of the method: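 Cells: human keratinocytes co-cultured with foreskin fibroblasts. Treat with chemical, 24 h. Measure TIMP-2 by ELISA; fit curves bidirectionally vs DMSO baseline.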

Read-out in test [18]: Transforming growth factor beta 1 (TGFb1), TGFB1 (gene 7040)
The test can be described thus: BSK_KF3CT_TGFb1: BioMAP Diversity Plus: KF3CT Assay for Transforming growth factor beta 1 (TGFb1) Biomarker Activity (AID 2283072). The conditions noted are these: primary human keratinocytes with fibroblasts; actives raise or lower the signal. The essentials:
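Primary human skin cells (keratinocytes, foreskin fibroblasts) were co-cultured, exposed to test chemical and sampled at 24 h. TGF-b1 levels were measured by ELISA and fitted bidirectionally relative to DMSO.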

Read-out in test [19]: Vascular cell adhesion molecule 1 (VCAM1), VCAM1 (gene 7412)
Put plainly: BSK_hDFCGF_VCAM1: BioMAP Diversity Plus: hDFCGF Assay for Vascular cell adhesion molecule 1 (VCAM1) Biomarker Activity (AID 2283065). The conditions noted are these: primary human foreskin fibroblasts; actives raise or lower the signal. The gist of the method:
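ELISA read-out of VCAM-1 on human skin fibroblasts, 24 h post-dose; gain or loss of signal fitted bidirectionally against DMSO baseline.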

Regarding `N#CCCC(Br)(C#N)CBr` (configuration not stated), the AC50 was 3.73 µM (active) in [1]; 15.6 µM (active) in [2]; 11.9 µM (active) in test [3]; 17 µM (active) in test [4]; 12.7 µM (active) in test [6]; 0.4 µM (active) in [7]. Further, the half-maximal activity concentration (AC50) is 5.08 µM (active) in test [8]; 4.28 µM (active) in test [9]; 6.19 µM (active) in [10]; 11.8 µM (active) in test [11]; 9.61 µM (active) in [12]; 26.8 µM (active) in test [13]. In addition, the AC50 was 33.1 µM (active) in test [14]; 20 µM (active) in test [15]; 14.4 µM (active) in [16]; 20 µM (active) in [17]; 11.3 µM (active) in [18]. Also, the outcome in test [5] was inactive.
For `N#Cc1cccnc1`, the outcome in [1], in test [2], in [3], in test [4], in [5] and in test [6] was inactive. The outcome in [7], in test [8], in test [9], in test [10], in test [11] and in [12] was inactive. For the same compound, the outcome in test [14], in test [15], in test [16], in [17] and in test [18] was inactive.
For `Cc1cc(Cl)ccc1N`, the result in [1], in test [2], in [3], in [4], in test [5] and in [6] was inactive. The result in test [8], in test [9], in [10], in [11], in [12] and in test [14] was inactive. The result in [15], in test [16], in test [17] and in test [18] was inactive. Also, the AC50 in test [7] was 5.13 µM (active).
For `Cc1cc(C)cc(C)c1`, the result in test [1], in test [2], in test [3], in test [4], in test [5] and in test [6] was inactive. In addition, the outcome in test [7], in test [8], in test [9], in [10], in test [11] and in [19] was inactive. Besides, the outcome in test [12], in test [14], in [15], in test [16], in [17] and in [18] was inactive.
`CCCCCCCCCCCCN(C)C`: the outcome in test [1], in [2], in test [3], in test [4], in test [5] and in [6] was inactive. Moreover, the result in test [7], in [8], in test [9], in [10], in test [11] and in test [12] was inactive. In addition, the result in test [13], in [14], in test [15], in [16], in [17] and in test [18] was inactive.
Turning to `CCC(C)(C#N)N=NC(C)(C#N)CC` (configuration not stated), the outcome in [1], in test [2], in test [3], in test [4], in test [5] and in test [6] was inactive. The outcome in test [7], in [8], in test [9], in test [10], in [11] and in test [13] was inactive. For the same compound, the outcome in [14], in test [15], in [16], in [17] and in test [18] was inactive. Also, in [12], the AC50 is 0.016 µM (active).
On to `OCCCCO`, for which the outcome in test [1], in [2], in [3], in test [4], in test [5] and in [6] was inactive. Further, the outcome in test [7], in test [8], in test [9], in test [10], in test [11] and in [12] was inactive. For the same compound, the outcome in [14], in test [15], in [16] and in [17] was inactive.
